Measurements as given in PubChem BioAssay (NCATS).
Inconclusive results are not listed. Calls of active or inactive are those of the source. Calls follow the shape of the dose curve; as a rule, active = well fitted cell-killing curve with a large enough effect; inconclusive = small, poorly fitted or top-dose-only effect, or effect the other way; inactive = flat fitted curve, though single readings scatter.

Tests used:
Experiment in all cases: Primary qHTS to identify gynecologic anti-cancer compounds using libraries of approved drugs and bioactive compounds (AID 1345084); also: nearly all actives have a fitted effect of over 55% in size
Settings in all cases: Gynecologic cancer cell panel viability, ATPlite luminescence, 48 h; series mostly up to 57.5 µM
[1] = test system: PA-1
How it was run: (§1)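 Cell viability after 48 h drug treatment, ATPlite luminescence readout; five doses.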

[2] = test system: SKOV3
How it was run: as §1

[3] = test system: Tov-21-G
How it was run: as §1

[4] = test system: Tov112D
How it was run: as §1
% is scaled to controls: 0 for no effect and ±100 for the full control effect; potency is read from the fitted curve at half-maximal effect.

COc1ccccc1Oc1ccc(N(Cc2cccnc2)S(=O)(=O)CC(F)(F)F)cc1
inactive: Potency [1] | Potency [2] | Potency [3] | Potency [4]

[N-]=[N+]=N[C@]1(CO)O[C@@H](n2ccc(=O)[nH]c2=O)[C@@H](O)[C@@H]1O
inactive: Potency [1] | Potency [2] | Potency [3] | Potency [4]

C[C@H](C(=O)NC1CCCC1)N(C(=O)Cn1nnc(-c2ccc3c(c2)OCO3)n1)C1CCCCC1
inactive: Potency [1] | Potency [2] | Potency [3] | Potency [4]

C=C[C@@H]1[C@H](O[C@@H]2O[C@H](CO)[C@@H](O)[C@H](O)[C@H]2O)OC=C(C(=O)O)[C@H]1CCOC(=O)/C=C/c1ccc(O)c(O)c1
inactive: Potency [1] | Potency [2] | Potency [3] | Potency [4]

CCCN1CCN(c2ccc(C(=O)NC3(C(=O)NCC#N)CCCCC3)cc2)CC1
inactive: Potency [1] | Potency [2] | Potency [3] | Potency [4]

C/C=C/C(O)C1OC(=O)CC1Nc1ccc(C(=O)O)cc1 (configuration not stated)
inactive: Potency [1] | Potency [2] | Potency [3] | Potency [4]

CC(C)C1=CC2C(CC[C@]2(C)O)[C@](C)(O)CC1 (some centres not stated)
inactive: Potency [1] | Potency [2] | Potency [3] | Potency [4]

CC(C)=CCC[C@](C)(O)[C@H]1CC[C@]2(C)[C@@H]1[C@H](O)CC1[C@@]3(C)CC[C@H](O)C(C)(C)[C@@H]3[C@@H](O[C@@H]3O[C@H](CO)[C@@H](O)[C@H](O)[C@H]3O[C@@H]3O[C@H](CO)[C@@H](O)[C@H](O)[C@H]3O)C[C@]12C (some centres not stated)
inactive: Potency [1] | Potency [2] | Potency [3] | Potency [4]

COC(=O)C1=COC(OC2OC(CO)C(O)C(O)C2O)C2C1C=CC2(O)CO (configuration not stated)
inactive: Potency [1] | Potency [2] | Potency [3] | Potency [4]

O=C(O)Cc1ccc2oc(-c3ccc(NC(=O)/C=C/c4ccc(Br)cc4)c(F)c3)nc2c1
inactive: Potency [1] | Potency [2] | Potency [3] | Potency [4]

CC(C)/C=C1\NC(=O)C(C(C)C)n2c1nc1c(c2=O)C=CC=CO1 (configuration not stated)
inactive: Potency [1] | Potency [2] | Potency [3] | Potency [4]

CC1=CC(=O)CC(C)(C)[C@H]1/C=C/C(CO)O[C@@H]1O[C@H](CO)[C@@H](O)[C@H](O)[C@H]1O (some centres not stated)
inactive: Potency [1] | Potency [2] | Potency [3] | Potency [4]

CC1C(=O)OCC2=CCN3CCC(OC(=O)C(C)(O)C1(C)O)C23 (configuration not stated)
inactive: Potency [1] | Potency [2] | Potency [3] | Potency [4]

C[C@H]1CC(=O)Nc2cccc(-c3cnn(C(C)(C)C)c3)c2N1
inactive: Potency [1] | Potency [2] | Potency [3] | Potency [4]

C[C@]1(CO)CCC[C@]2(C)C3=C(CCC12)COC3 (some centres not stated)
inactive: Potency [1] | Potency [2] | Potency [3] | Potency [4]

COc1cc([C@H]2c3cc(O)c(OC)cc3C[C@@H](CO[C@@H]3O[C@H](CO)[C@@H](O)[C@H](O)[C@H]3O)[C@@H]2CO)ccc1O
inactive: Potency [1] | Potency [2] | Potency [3] | Potency [4]

COC(=O)C[C@H]1C(C)(C)[C@H](OC(C)=O)C2CC3=C4CC(=O)O[C@@H](c5ccoc5)[C@]4(C)CCC3[C@@]1(C)C2=O (some centres not stated)
inactive: Potency [1] | Potency [2] | Potency [3] | Potency [4]

COC1CC(OC2CCC3(C)C(=CCC4C3C(OC(C)=O)C(OC(=O)/C=C/c3ccccc3)C3(C)C(C(C)O)CCC43O)C2)OC(C)C1OC1CC(OC)C(OC2OC(C)C(OC3OC(CO)C(O)C(O)C3O)C(OC)C2O)C(C)O1 (configuration not stated)
inactive: activity change, negative = cytotoxicity [1] -0.704% [at 6.55 µM] | activity change, negative = cytotoxicity [2] -8.31% [at 6.55 µM] | activity change, negative = cytotoxicity [3] 9.97% [at 6.55 µM] | activity change, negative = cytotoxicity [4] 2.28% [at 6.55 µM]

O=C(O)Cc1cn(C2OCC(O)C(O)C2O[C@@H]2O[C@H](CO)[C@@H](O)[C@H](O)[C@H]2O)c2ccccc12 (some centres not stated)
inactive: Potency [1] | Potency [2] | Potency [3] | Potency [4]

C[C@@H]1N[C@H]2N(C1=O)c1ccccc1[C@@]2(O)C[C@@H]1C(=O)N[C@@H](C)c2nc3ccccc3c(=O)n21
inactive: Potency [1] | Potency [2] | Potency [3] | Potency [4]

COC(=O)C12CCC(C)C(C)C1C1=CCC3C4(C)CCC(OC(C)=O)C(C)(C)C4CCC3(C)C1(C)CC2 (configuration not stated)
inactive: Potency [1] | Potency [2] | Potency [3] | Potency [4]

O=C1NC(Cc2c[nH]c3ccccc23)C(=O)NC1Cc1cnc[nH]1 (configuration not stated)
inactive: Potency [1] | Potency [2] | Potency [3] | Potency [4]

Cc1c(NC(=O)c2cc(C(N)=O)nc3cc(F)ccc23)c(C(F)(F)F)nn1Cc1ccc(C#N)cc1
active: Potency [2] 2240 nM
inactive: Potency [1] | Potency [3] | Potency [4]

C[C@@H]1C(=O)O[C@H]2[C@H](O)C34[C@H]5C[C@@H](C(C)(C)C)C36[C@@H](OC(=O)[C@@H]6O)O[C@@]4(C(=O)O5)[C@@]12O (some centres not stated)
inactive: Potency [1] | Potency [2] | Potency [3] | Potency [4]

C=C1C(=O)OC2CC(C)=C(C(C)CCCO)C(O)C12 (configuration not stated)
inactive: Potency [1] | Potency [2] | Potency [3] | Potency [4]

Cc1cc(C)cc(C(=O)NOCCCCCC(=O)NO)c1
active: Potency [1] 891 nM | Potency [2] 3160 nM | Potency [3] 8910 nM | Potency [4] 3550 nM

COc1cc(/C=C/CO)cc(OC)c1O[C@@H]1O[C@H](CO[C@@H]2O[C@H](CO)[C@@H](O)[C@H](O)[C@H]2O)[C@@H](O)[C@H](O)[C@H]1O
inactive: Potency [1] | Potency [2] | Potency [3] | Potency [4]

CC1=CC(=O)CC(C)(C)C1/C=C/C(C)O[C@@H]1O[C@H](CO)[C@@H](O)[C@H](O)[C@H]1O[C@@H]1OC[C@](O)(CO)[C@H]1O (some centres not stated)
inactive: Potency [1] | Potency [2] | Potency [3] | Potency [4]

OC/C=C/c1ccc(O[C@@H]2O[C@H](CO)[C@@H](O)[C@H](O)[C@H]2O)cc1
inactive: Potency [1] | Potency [2] | Potency [3] | Potency [4]

CC(C)S(=O)(=O)NC[C@H](C)c1ccc(NC(=O)c2cc(F)cc(F)c2)cc1
inactive: Potency [1] | Potency [2] | Potency [3] | Potency [4]

O=C(OC[C@H]1O[C@H](O[C@]2(CO)O[C@H](CO)[C@@H](O)[C@@H]2O)[C@H](O)[C@@H](O)[C@@H]1O)c1ccccc1
inactive: Potency [1] | Potency [2] | Potency [3] | Potency [4]

CC(C)CC(=O)OC1OC=C(CO[C@@H]2O[C@H](CO)[C@@H](O)[C@H](O)[C@H]2O)C2CC(O)C(O)(CO)C12 (some centres not stated)
inactive: Potency [1] | Potency [2] | Potency [3] | Potency [4]

CC(C(O)/C=C/C(C)(C)O)C1CCC2(C)C3C(=O)C=C4C(CCC(O)C4(C)C)C3(C)CCC12C (configuration not stated)
inactive: Potency [1] | Potency [2] | Potency [3] | Potency [4]

COc1ccc(/C=C/C(=O)O[C@@H]2[C@@H](O)[C@@H](O)[C@H](O[C@@H]3C=C(CO)[C@H]4[C@H](O[C@@H]5O[C@H](CO)[C@@H](O)[C@H](O)[C@H]5O)OC=C[C@H]43)O[C@H]2C)cc1O
inactive: Potency [1] | Potency [2] | Potency [3] | Potency [4]

COc1ccc(-c2cnc(-c3cccc4c3-c3ccccc3C4=O)o2)cc1
active: Potency [1] 355 nM | Potency [2] 158 nM | Potency [3] 141 nM | Potency [4] 178 nM

C[C@@H]1O[C@@H](O[C@H]2[C@@H](OC(=O)[C@]34CCC(C)(C)CC3C3=CCC5[C@@]6(C)C[C@H](O)[C@H](O[C@@H]7O[C@H](C(=O)O)[C@@H](O)[C@H](O)[C@H]7O)[C@@](C)(C(=O)O)C6CC[C@@]5(C)[C@]3(C)CC4)OC[C@H](O)[C@@H]2O)[C@H](O)[C@H](O)[C@H]1O[C@@H]1OC[C@@H](O)[C@H](O)[C@H]1O (some centres not stated)
inactive: activity change, negative = cytotoxicity [1] -35% [at 11.6 µM] | activity change, negative = cytotoxicity [2] 13.5% [at 11.6 µM] | activity change, negative = cytotoxicity [3] -4.55% [at 11.6 µM] | activity change, negative = cytotoxicity [4] -6.05% [at 11.6 µM]

COC(=O)C1=CO[C@@H](O[C@@H]2O[C@H](CO[C@@H]3O[C@H](COC(=O)/C=C/c4cc(OC)c(O)c(OC)c4)[C@@H](O)[C@H](O)[C@H]3O)[C@@H](O)[C@H](O)[C@H]2O)[C@@H]2C(CO)=CC[C@H]12
inactive: Potency [1] | Potency [2] | Potency [3] | Potency [4]

COc1cc2c3c(cc4ccccc4c3c1O)NC2=O
inactive: Potency [1] | Potency [2] | Potency [3] | Potency [4]

CCCC(=O)NCCc1csc(-c2ccc(Cl)cc2)n1
inactive: Potency [1] | Potency [2] | Potency [3] | Potency [4]

CC(=O)c1cc2c(cc1O)OC(C)(C)C=C2
inactive: Potency [1] | Potency [2] | Potency [3] | Potency [4]

CC1=C(C(=O)O[C@@H]2O[C@H](COC3OCC(O)C(O)C3O)[C@@H](O)[C@H](O)[C@H]2O)C(C)(C)CCC1 (some centres not stated)
inactive: Potency [1] | Potency [2] | Potency [3] | Potency [4]

COc1ccc(-c2ccc(-c3cn(C(=O)N4CCCCC4c4ccccc4)nn3)cc2)cc1 (configuration not stated)
inactive: Potency [1] | Potency [2] | Potency [3] | Potency [4]

CC1(C)CCC[C@]2(C)[C@H]3CC(=O)O[C@]3(C)CC[C@@H]12
inactive: Potency [1] | Potency [2] | Potency [3] | Potency [4]

O=C(NCc1cccc(O)c1)Nc1nc(-c2ccncc2)cs1
inactive: Potency [1] | Potency [2] | Potency [3] | Potency [4]

CC1(C)CC[C@]2(C(=O)O[C@@H]3O[C@H](CO)[C@@H](O)[C@H](O)[C@H]3O)CC[C@]3(C)C(=CCC4[C@@]5(C)CC[C@H](O[C@@H]6O[C@H](C(=O)O)[C@@H](O)[C@H](O[C@@H]7O[C@H](CO)[C@H](O)[C@H](O)[C@H]7O)[C@H]6O)C(C)(C)C5CC[C@]43C)C2C1 (some centres not stated)
inactive: activity change, negative = cytotoxicity [1] -14.7% [at 11.6 µM] | activity change, negative = cytotoxicity [2] 12.6% [at 11.6 µM] | activity change, negative = cytotoxicity [3] -0.142% [at 11.6 µM] | activity change, negative = cytotoxicity [4] -2.13% [at 11.6 µM]

COc1ccc(-c2c(-c3cc(C(=O)O)ccn3)ncn2C)cc1
inactive: Potency [1] | Potency [2] | Potency [3] | Potency [4]

CC1CC[C@]2(C(=O)O)CC[C@]3(C(=O)O)C(=CCC4[C@@]5(C)CC[C@H](OC6OC(C)C(O)C(OC7OC(CO)C(O)C(O)C7O)C6O)C(C)(C)C5CC[C@]43C)C2C1C (some centres not stated)
inactive: Potency [1] | Potency [2] | Potency [3] | Potency [4]

COc1cc(C(=O)OC[C@@]2(O)CO[C@@H](O[C@H]3[C@H](Oc4ccc(C(=O)O)cc4OC)O[C@H](CO)[C@@H](O)[C@@H]3O)[C@@H]2O)ccc1O
inactive: Potency [1] | Potency [2] | Potency [3] | Potency [4]
